In PubChem BioAssay (NCATS):
Inconclusive results are not listed. Activity calls are given as the source filed them. The call rests on the fitted dose curve; in most records, active means well fitted curve in the direction sought with a large enough effect; inconclusive means small, poorly fitted or top-dose-only effect, or another doubt; inactive means no such curve, though single readings can be large; an effect the other way counts as inactive or inconclusive. Where a SMILES comes first, the peptide text is derived from it. [ ]: non-standard residue; d: D form. 2Abz = Nc1ccccc1C(=O)O

Legend:
[1] = target: Phospholipid hydroperoxide glutathione peroxidase GPX4 (Homo sapiens) (UniProt P36969); experiment: Primary qHTS Assay for Inhibitors of Recombinant Selenoprotein Glutathione Peroxidase 4 (GPX4) (AID 1845192); conditions: recombinant GPX4, GR-coupled NADPH fluorescence, 15 min; series mostly up to 50 µM; further: nearly all actives have a fitted effect of over 65% in size; on activity change, negative = inhibition: on the % scale 0 is the no-effect control and ±100 the full control effect
Method in brief: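 NADPH consumption, followed by fluorescence at 340/450 nm between 0 and 15 min, reports GPX4 activity via coupled glutathione reductase (100 nM). Enzyme 200 nM was pre-exposed to compound 30 min; 0.5 mM cumene hydroperoxide and 1 mM GSH served as substrates.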

[2] = target: Luciferin 4-monooxygenase (Photinus pyralis) (UniProt P08659); experiment: Primary firefly luciferase (FLuc) qHTS assay for identification of artifact compounds. (AID 1845220); conditions: purified firefly luciferase, luminescence, 5 min; series mostly up to 54.1 µM; further: nearly all actives have a fitted effect of over 60% in size;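 on activity change, negative = inhibition: plate controls were DMSO vehicle for no effect and no enzyme for full effect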
Method in brief: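 FLuc 10 nM; luciferin 10 uM; ATP 10 uM; Tris-acetate pH 7.6, Mg-acetate 10 mM; 15 min RT preincubation; 5 min reaction; luminescence.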

[3] = Primary fluorescence-based thiol-reactive (MSTI) qHTS assay for identification of artifact compounds. (AID 1845221); conditions: MSTI thiol-reactivity probe, 1 h; series mostly up to 53.8 µM; further: nearly all actives have a fitted effect of over 65% in size; further: potency means the concentration at half of the fitted maximal effect;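 on activity change, negative = thiol reactive: thiol-reactive compounds lower the probe fluorescence signal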
Method in brief: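 Probe: MSTI 4 uM, PBS pH 7.4, 2% DMSO. Incubation 1 h, RT, light-protected. Readout fluorescence 525/598 nm.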

[4] = test system: Nanoluciferase (engineered Oplophorus gracilirostris luciferase); experiment: Primary Nanoluciferase (NLuc) qHTS assay for identification of artifact compounds. (AID 1845222); conditions: NLuc-conditioned medium, Nano-Glo luminescence, 5 min; series mostly up to 54.1 µM;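 further: NLuc secreted into diluted conditioned medium of S16 cells; 0% = DMSO and -100% = no enzyme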
Method in brief: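 NLuc from S16 cell medium (1:55) plus test compounds, 15 min, room temperature. Luminescence after Nano-Glo (1:100) addition, 5 min.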

[5] = Primary redox qHTS assay for identification of artifact compounds. (AID 1845223); conditions: Amplex Red/HRP redox cycling with DTT, fluorescence; series mostly up to 53.8 µM;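 further: 0% = DMSO and 100% = reference compound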
Method in brief: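 Amplex Red (25 uM) and HRP (250 mU/mL) in HBSS, with compounds for 15 min, then 250 uM DTT for 30 min, room temperature, dark. Fluorescence 525/598 nm read; normalized to DMSO and 10 uM DA3003; Hill fit.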

Phospholipid hydroperoxide glutathione peroxidase GPX4 (Homo sapiens), sequence (P36969 whole entry, looked up): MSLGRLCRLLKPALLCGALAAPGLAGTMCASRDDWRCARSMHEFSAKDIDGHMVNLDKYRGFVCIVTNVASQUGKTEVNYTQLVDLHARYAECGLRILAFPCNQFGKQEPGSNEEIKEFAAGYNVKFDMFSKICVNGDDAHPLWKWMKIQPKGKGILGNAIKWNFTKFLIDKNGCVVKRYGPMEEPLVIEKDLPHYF

CC(C)(O)c1ccc2c(c1)C(=O)CC1[C@](C)(CO)CCC[C@]21C (stereo not given in full)
active: Potency [3] 13.1 µM
inactive: Potency [1] | Potency [2] | Potency [4] | Potency [5]

CC(=O)N1c2ccccc2C2(O)CC3C(=O)NC(CC(C)C)C(=O)N3C12 (stereo not given)
inactive: Potency [1] | Potency [2] | Potency [3] | Potency [4] | Potency [5]

O=C(O)CCc1cccc(O[C@@H]2O[C@H](CO)[C@@H](O)[C@H](O)[C@H]2O)c1O
active: Potency [3] 8.26 µM
inactive: Potency [1] | Potency [2] | Potency [4] | Potency [5]

COc1cc(N2CCC(O)CC2)ccc1Nc1cc(Nc2ccccc2S(=O)(=O)C(C)C)c2cc[nH]c2n1
inactive: Potency [1] | Potency [2] | Potency [4] | Potency [5]
active: Potency [3] 0.927 µM

CC(/C=C/C1(O)C2(C)COC1(C)CC(=O)C2)O[C@@H]1O[C@H](CO)[C@@H](O)[C@H](O)[C@H]1O (stereo not given in full)
inactive: Potency [1] | Potency [2] | Potency [4] | Potency [5]
active: Potency [3] 10.3 µM

C=C1CC2C3(C)C(O)CC(=O)C(C)(C)C3C(OC(C)=O)C(OC(C)=O)C2(C)C2C(=O)OC(C)(C(=O)OC)C(=O)C12C (stereo not given)
inactive: Potency [1] | Potency [2] | Potency [3] | Potency [4] | Potency [5]

CC1CCC2C(C)(C)CC(C)(CO)C2(O)C1C(=O)O (stereo not given)
inactive: Potency [1] | Potency [2] | Potency [3] | Potency [4] | Potency [5]

CC1(CO)CC[C@]2(C(=O)O[C@@H]3O[C@H](CO)[C@@H](O)[C@H](O)[C@H]3O)CC[C@]3(C)C(=CCC4[C@@]5(C)C[C@H](O)[C@H](O[C@@H]6OC[C@@H](O)[C@H](O)[C@H]6O)[C@@](C)(CO)C5CC[C@]43C)C2C1 (stereo not given in full)
inactive: Potency [1] | activity change, negative = inhibition [2] 4.3% [at 11.6 µM] | activity change, negative = thiol reactive [3] 76.2% [at 11.5 µM] | activity, negative = inhibition [4] 0% [at 11.6 µM] | redox activity (% of DA3003) [5] 6.69% [at 11.5 µM]

C=C[C@@]1(C)CC(=O)C2[C@](C)(O1)[C@@H](OC(C)=O)[C@@H](O)[C@H]1C(C)(C)CCC[C@]21C (stereo not given in full)
inactive: Potency [1] | outcome [2] inactive [at 11.6 µM] | activity change, negative = thiol reactive [3] 58.5% [at 11.5 µM] | activity, negative = inhibition [4] 3.51% [at 11.6 µM] | redox activity (% of DA3003) [5] 11% [at 11.5 µM]

CN1C(=O)N[C@@H](Cc2c[nH]c3c(Cl)cccc23)C1=O
inactive: Potency [1] | Potency [2] | Potency [3] | Potency [4] | Potency [5]

CC(C)c1ccc(CC(=O)N2CCC[C@@H](c3cccc(OC(C)(C)C(=O)O)c3)C2)cc1
inactive: Potency [1] | Potency [2] | Potency [3] | Potency [4] | Potency [5]

Cc1nn(C)c(COc2ccc(N3CCN(S(=O)(=O)N(C)C)CC3)cc2)c1-c1cccc2c(CCCOc3cccc4ccccc34)c(C(=O)O)n(CCN3CCOCC3)c12
inactive: Potency [1] | Potency [2] | Potency [3] | Potency [4] | Potency [5]

O=C1NCc2nc3ccccc3c(=O)n2C1Cc1c[nH]c2ccccc12 (stereo not given)
inactive: Potency [1] | Potency [2] | Potency [3] | Potency [4] | Potency [5]

COC(=O)C1(Cc2ccc(O)cc2)OC(=O)C(OC)=C1c1ccc(O)cc1 (stereo not given)
inactive: Potency [1] | Potency [2] | Potency [3] | Potency [4] | Potency [5]

CO[C@@H]1COCC[C@@H]1N[C@@H]1CC[C@@](C(=O)N2CCc3ncc(C(F)(F)F)cc3C2)(C(C)C)C1
inactive: Potency [1] | Potency [2] | Potency [3] | Potency [4] | Potency [5]

CC(=O)O[C@@H]1[C@H](O[C@@H]2O[C@H](CO)[C@@H](O)[C@H](O)[C@H]2O)[C@@H](O[C@@H]2O[C@@H](C)[C@H](O)[C@@H](O[C@@H]3O[C@H](CO)[C@@H](O)[C@H](O)[C@H]3O)[C@H]2O)[C@H](OC(=O)C23CCC4(C)C(=CCC5C6(C)CC(O)C(O[C@@H]7O[C@H](C(=O)O)[C@@H](O)[C@H](O)[C@H]7O)C(C)(C(=O)O)C6CCC54C)C2CC(C)(C)CC3O)O[C@@H]1C (stereo not given in full)
inactive: activity change, negative = inhibition [1] 1.73% [at 9.73 µM] | outcome [2] inactive [at 11.6 µM] | activity change, negative = thiol reactive [3] 205% [at 11.5 µM] | activity, negative = inhibition [4] 0% [at 11.6 µM] | redox activity (% of DA3003) [5] 12.9% [at 11.5 µM]

C=C1C[C@]23C[C@H]1CC[C@H]2[C@@]12C=C[C@H](O)[C@@](C)(C(=O)O1)[C@H]2[C@@H]3C(=O)O
inactive: Potency [1] | Potency [2] | Potency [3] | Potency [4] | Potency [5]

CNc1nc(Nc2cnn([C@H]3CCN(C4COC4)C[C@@H]3F)c2Cl)ncc1C(F)(F)F
inactive: Potency [1] | Potency [2] | Potency [3] | Potency [4] | Potency [5]

C1CCN2CC3C[C@@H](CN4CCCC[C@@H]34)[C@H]2C1
inactive: Potency [1] | Potency [2] | Potency [3] | Potency [4] | Potency [5]

CC1(C)CC2C3=CCC4C5(C)CCC(OC6OC(C(=O)O)C(O)C(O)C6OC6OC(CO)C(O)C(O)C6OC6OC(CO)C(O)C(O)C6O)C(C)(CO)C5CCC4(C)C3(C)CCC2(C)C(OC2OCC(O)C(OC3OC(CO)C(O)C(O)C3O)C2O)C1O (stereo not given)
inactive: activity change, negative = inhibition [1] -2.61% [at 9.73 µM] | activity change, negative = inhibition [2] -3.45% [at 11.6 µM] | activity change, negative = thiol reactive [3] 89.2% [at 11.5 µM] | activity, negative = inhibition [4] 2.9% [at 11.6 µM] | redox activity (% of DA3003) [5] 10.1% [at 11.5 µM]

CCC(C)C1NC(=O)C2CCCN2C(=O)C(C(C)C)NC(=O)c2ccccc2NC(=O)C(Cc2ccc(O)cc2)NC(=O)C(C)NC(=O)C(C(C)O)NC1=O (stereo not given) (cyclo([2Abz]VPITAY); configuration not given here)
inactive: Potency [1] | Potency [2] | Potency [3] | Potency [4] | Potency [5]

O=C(Nc1cccnn1)N1CCC(=Cc2cccc(Oc3ccc(C(F)(F)F)cn3)c2)CC1
inactive: Potency [1] | Potency [2] | Potency [3] | Potency [4] | Potency [5]

C=C1C[C@]23C[C@H]1CC[C@H]2[C@]1(C)CCC[C@@]2(CO)C(=O)O[C@H]([C@H]21)[C@@H]3O
inactive: Potency [1] | Potency [2] | Potency [3] | Potency [4] | Potency [5]
